The results in this text go back to PubChem BioAssay (NCI).

Common to all, as to assay: NCI-60 one-dose screen, 48 h (100 = growth as untreated, 0 = no growth, -100 = all killed)
Holding throughout (details): 10 µM unless noted

Assay [1] concerns HCT-15 colon.
The test system of assay [2] is HT29 colon.
For assay [3], the system named is SNB-75 CNS.
In assay [4] the test system is SNB-19 CNS.
Assay [5] concerns U251 CNS.
Assay [6] relates to PC-3 prostate.
Assay [7] relates to SK-MEL-5 melanoma.
Assay [8] concerns UACC-62 melanoma.
Assay [9] relates to SK-MEL-28 melanoma.
For assay [10], the system named is LOX IMVI melanoma.

Structures are written as SMILES. About 83,000 compounds went through this panel and 20% of them were active in at least one assay; those are over-represented in the sample as a whole.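 For each line, cells grew in 96-well plates with the test compound present at a single concentration for 48 hours.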 Values without a mark were called inactive. The source made the active and inactive calls. Rule for the calls: active = growth percent below 10; inactive = the rest.

Regarding `CC1OC(n2c3ccccc3c3c4c(c5c6ccccc6[nH]c5c32)C(=O)N(CCN2CCOCC2)C4=O)CC(O)C1O` (stereo not given), the growth in assay [1] is 26.5%; in assay [2] it was 13.4%; in assay [3], 5.86% (active); in assay [4] it was 21.5%; in assay [5], 10.4%; in assay [6] it was 34%. The growth in assay [7] was 5.46% (active); in [8], 21.1%; in [9], 67.6%.
As for `O=C(c1ccccc1)C1OC1C(=O)c1ccccc1` (stereo not given), the growth in [1] is 13.1%; in [2], 10% (active); in assay [3], 11.1%; in [4], 92.9%; in assay [5], 28.1%; in [6] it was 51%. The growth in [7] is 37.7%; in [8], 46.8%; in assay [9], 49.2%.
With `CS(=O)(=O)c1ccc(C(=O)N/N=C/c2ccccc2Cl)cc1`, the growth in assay [1] was 102%; in [2], 104%; in [3] it was 84.9%; in assay [4], 95.1%; in [6], 99%; in [7] it was 111%. Moreover, the growth is 98.5% in assay [8], 99.9% in assay [10] and 103% in assay [9].
In the case of `COC(=O)[C@H](Cc1cn(C)cn1)NC(=O)[C@H](CC(C)C)NC(=O)Nc1cc(C(F)(F)F)cc(C(F)(F)F)c1`, the growth in [1] is -96.6% [100 µM] (active); in assay [2] it was -89.6% [100 µM] (active); in [3], -100% [100 µM] (active); in assay [4], -97.9% [100 µM] (active); in [6], -95.1% [100 µM] (active); in [7] it was -95.4% [100 µM] (active). The growth is -99.3% [100 µM] (active) in [8], -86.6% [100 µM] (active) in assay [10] and -100% [100 µM] (active) in assay [9].
Take `COc1cc(-c2nn(C(=O)NCCN3CCN(C)CC3)cc2-c2ccncc2)ccc1Cl`: the growth in assay [1] was 88.7%; in assay [2] it was 47%; in assay [3] it was 42.3%; in assay [4], 77.5%; in assay [5], 80.9%; in assay [6] it was 74.3%. The figures for the growth in assay [7], in assay [8] and in [9] were 62.4%, 57.6% and 68.1%, respectively.
For `COc1ccc2c(c1)OC1=C(C(=O)OC1)C2c1cc(OC)c2c(c1)OCCO2` (stereo not given), the growth in assay [1] was 12.8%; in [2], 5.47% (active); in assay [3], 30%; in [4], 38.8%; in [6] it was 25.6%; in [7] it was -17.7% (active). The growth in assay [8] was 36.3%; in assay [10] it was 21.3%; in assay [9], 45.4%.
With `O=C1Nc2ccc(Cl)cc2/C1=C\c1c(-c2ccc(F)cc2)nc2ccccn12`, the growth in [1] is 21.4%; in [2], 0.999% (active); in [3], -49.4% (active); in assay [4] it was 41.6%; in [6], 18.8%; in [7], -28.4% (active). Besides, the growth in assay [8] was 7.95% (active); in [10], -30.1% (active); in assay [9], 6.38% (active).
On to `COc1ccc(-c2cc(-c3cc4ccccc4oc3=O)n(-c3ccccc3)n2)cc1`, for which the growth was 103% in [1]; 83.8% in assay [2]; 77% in [3]; 82% in [4]; 76.1% in [6]; 94.5% in [7]. For the same compound, the figures for the growth in [8], in assay [10] and in assay [9] were 80.3%, 59.8% and 106%, respectively.
`N=C(N)c1ccc(-c2ccc(-c3ccco3)o2)cc1F`: the growth in assay [1] is -40.6% (active); in assay [2] it was -2.59% (active); in assay [3] it was 41.4%; in assay [4], 67.2%; in assay [6], 24.5%; in assay [7], -93.6% (active). Moreover, the growth in [8] was -68.6% (active); in assay [10] it was -9.26% (active); in assay [9] it was -46.8% (active).
With `Cc1nc(N)nc2c1CCC(Nc1ccccc1)S2` (stereo not given), the growth in [1] is 100%; in assay [2] it was 104%; in [3] it was 98.3%; in [4] it was 111%; in [6], 90.6%; in assay [7], 99.1%. The growth was 108% in assay [8], 97% in assay [10] and 114% in assay [9].
Take `NC(CCC(=O)NC(CS)C(=O)NCC(=O)O)C(=O)O` (stereo not given): the growth in [1] was 101%; in [2], 106%; in assay [3], 95.6%; in [4], 99%; in assay [6], 81.5%; in assay [7], 102%. In addition, the results for the growth in assay [8], in [10] and in assay [9] were 96.7%, 104% and 116%, respectively.
Regarding `CC(C)(C)[Si](C)(C)OC1[C@@H](O[Si](C)(C)C(C)(C)C)[C@@H](CNC(=O)NC(=O)NC(=O)CI)O[C@H]1n1cnc2c(NC(=O)Nc3ccccc3)ncnc21` (stereo not given in full), the growth was 83.1% in assay [1]; -39.8% (active) in assay [2]; 68.1% in [3]; 103% in [4]; 32.5% in assay [5]; 14.7% in assay [6]. In addition, the growth was 102% in assay [7], 75.4% in assay [8] and 125% in [9].
On to `Nc1ncnc2c1N=C(c1ccc3c(c1)OCO3)CC(c1ccc(Cl)cc1)N2` (stereo not given), for which the growth was 63.6% in assay [1]; 69.8% in assay [2]; 48.5% in [3]; 67.8% in assay [4]; 74% in assay [5]; 62.6% in assay [6]. The figures for the growth in assay [7], in assay [8] and in assay [9] were 78%, 60.3% and 88.5%, respectively.
For `Cc1ccncc1NC=O`, the growth in assay [1] was 104%; in [2], 111%; in [3], 103%; in assay [4], 102%; in assay [6] it was 99%; in assay [7], 101%. The growth in assay [8] was 101%; in [10] it was 104%; in [9], 112%.
Turning to `COc1cc(NC(=O)CSc2nc3ccc(Cl)cc3c(=O)n2Cc2ccccc2)cc(OC)c1OC`, the growth in [1] is 88.3%; in assay [2], 56.5%; in assay [3], 53.4%; in assay [4] it was 88.3%; in assay [5] it was 55.5%; in [6] it was 71.1%. The values for the growth in assay [7], in [8] and in assay [9] were 45.5%, 43.2% and 78.2%, respectively.
